D3 antag: D3 dopamine receptor (human) antagonism; max response, negative = inhibition, %; P35462; 360,000 tested, 2.5% active; D3R cells, DiscoveRx beta-arrestin luminescence, antagonist mode; hits give low values; in the data active = max response below about -50%; inconclusive = no clear call, values can overlap the other calls
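Cells plated overnight at 1500 cells/well, then exposed to library compounds with dopamine controls for 90 minutes at 37 degrees C. DiscoveRx reagent added for 30–60 minutes at room temperature; luminescence read, quantitative HTS format.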
D1 PAM: human D1 dopamine receptor positive modulation. P21728. HEK293 TREx D1 cells, calcium flux, dopamine EC20 potentiation. potentiation, % at 10 µM. 360,000 tested, 0.036% active. AID 504651; in the data active = potentiation above about 30%
DRD3 agonist: activates the human D3 dopamine receptor | D3R DiscoveRx beta-arrestin cells, luminescence, 90 min | max activation, % | 410,000 tested, 0.58% active | AID 652048; in the data active = max activation above about 30%
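Agonist mode: compounds and dopamine controls were applied to plated cells for 90 min at 37 degrees C after an overnight attachment at 1500 cells/well. Luminescent read-out followed 30 - 60 minutes at room temperature with DiscoveRx detection reagent.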
D1 antag: human D1 dopamine receptor antagonism; HEK293 TREx D1 cells, calcium flux, dopamine EC80; hits give low values; activity change, negative = inhibition, % at 10 µM; 360,000 tested, 3.2% active; AID 504652; in the data active = activity change below about -30%
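Antagonism measured as reduced calcium response to an EC80 dopamine addition following 180 s compound pre-read; cells were inducible HEK293 Trex D1 plated overnight at 30 C, read kinetically at 1 cycle/sec.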
D1 ag: human D1 receptor agonism; 360,000 tested, 1% active; P21728; HEK293 T-REx D1 cells, calcium flux, agonist mode; activation, % at 2 µM; in the data active = activation above about 30%
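Inducible HEK293 T-REx D1 cells, force-coupled to calcium signalling, were plated at 4000 cells/well with tetracycline and held overnight at 30 C. After no-wash calcium dye loading, compound-evoked calcium rise over 180 s flagged agonists.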
ERG Ets-DNA blk: ERG Ets/DNA interaction inhibition; P11308; fluorescence polarization, His-ERG Ets domain / labelled DNA; Potency, µM (doses to about 76.9 µM), actives largely listed as inhibitors; 370,000 tested, 0.028% active; active = well fitted inhibition curve with a large enough effect in the polarisation, with a control signal flat; inconclusive = small, poorly fitted or top-dose-only effect, or effect the other way, or a change in a side signal; inactive = no such curve, though single readings can be large or run the other way; the % refers to the polarisation;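 note: polarization taken with two DNA probes labelled with fluorescein and Texas red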
Target sequence (P11308 whole entry, looked up, the tested form may be a part): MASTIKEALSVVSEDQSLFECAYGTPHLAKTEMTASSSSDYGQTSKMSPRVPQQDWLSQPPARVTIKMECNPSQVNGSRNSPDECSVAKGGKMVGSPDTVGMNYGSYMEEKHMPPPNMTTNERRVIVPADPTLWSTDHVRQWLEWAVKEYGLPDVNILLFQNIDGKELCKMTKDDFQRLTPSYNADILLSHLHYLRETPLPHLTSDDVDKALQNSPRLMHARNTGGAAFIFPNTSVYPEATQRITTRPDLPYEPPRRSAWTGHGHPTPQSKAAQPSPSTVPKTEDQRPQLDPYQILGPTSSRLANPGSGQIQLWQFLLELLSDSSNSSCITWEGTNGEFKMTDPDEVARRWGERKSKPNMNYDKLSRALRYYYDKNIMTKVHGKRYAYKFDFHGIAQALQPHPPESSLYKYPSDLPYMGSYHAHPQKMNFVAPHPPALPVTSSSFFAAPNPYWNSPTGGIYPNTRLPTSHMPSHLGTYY
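His-tagged ERG Ets domain (1 uM in the protein solution; 300mM KCl, 50mM Tris-HCl, 1mM EDTA, 1mM DTT, pH 7.5) received compound, then a probe mix of 5 nM fluorescein-DNA and 100nM Texas-615-DNA. Fluorescence polarization was read for both dyes.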
Large screens that a line does not name were inactive. Rows were chosen to be rich in hits. Some 6.1% of all compounds tested hit in one or more screens of this group.

COc1ccc(C(=O)Nc2n[nH]c(-c3ccncc3)n2)cc1	D1 antag -47
CCOc1cc(/C=C2\CCCC(C(=O)C(F)(F)F)=C2O)ccc1O	D3 antag -52
CCOC(=O)CC(=O)CSc1nc2c(sc(=S)n2-c2ccc(OCC)cc2)c(=O)[nH]1	none
Cc1cc(NC(=O)CN2C(=O)NC(C)(c3ccccc3Cl)C2=O)no1 (stereo not drawn)	none (no result: D1 PAM, D1 antag, D1 ag)
CC(=O)Nc1ccc(S(=O)(=O)NNC(=O)CCC(=O)Nc2cc(C)ccc2C)cc1	none
CCOc1ccc(/C=N/NC(=O)c2nnn(-c3nonc3N)c2-c2cccs2)cc1	D1 ag 164.5
COc1cc([N+](=O)[O-])c2ncsc2c1	none
CS(=O)(=O)N1CCCCC1c1cc(C(=O)NCc2ccc(F)cc2)no1 (stereo not drawn)	D3 antag -88 (no result: D1 PAM, D1 antag, D1 ag, ERG Ets-DNA blk)
O=c1oc2c(-c3ccc([N+](=O)[O-])cc3)cc(O)cc2s1	D3 antag -56
FC(F)C(F)(F)c1cc(-c2ccc(Cl)cc2)n[nH]1	D1 antag -46, D1 ag 86
Cc1c(-n2cc(C(=O)c3cc(F)ccc3O)cc(C#N)c2=O)c(=O)n(-c2ccccc2)n1C	none
Cc1ncc(CO)c2c1Oc1nc(-c3ccc(Cl)cc3)nc(SCC(=O)N3CCCCC3)c1C2	none (no result: D3 antag)
CC1(c2ccccc2)NC(=O)N(CC(=O)NNC(=O)c2ccccc2)C1=O (stereo not drawn)	D1 antag -43
C/C(=N\NC(=O)c1cccc(S(=O)(=O)N2CCCC2)c1)c1ccncc1	none
O=C(NC(=S)Nc1ccccc1O)c1ccc(-c2ccc(Cl)cc2)o1	none
O=C(CN1C(=O)NC2(CCCC2)C1=O)OCCOc1ccccc1	none
COc1ccccc1COCC(O)CNCC1(N2CCCCC2)CCCCC1 (stereo not drawn)	D3 antag -60
CCC1=NN(C(=O)Cc2ccccc2)C(O)(c2ccncc2)C1 (stereo not drawn)	D1 antag -41
COc1cc2sc(-c3ccccc3OC)c(-c3ccc(OCCN4CCOCC4)cc3)c2cc1OC	none (no result: D1 PAM, D1 antag, D1 ag)
OCCNCc1cc(Br)ccc1OCc1ccccc1	none
CC(C)c1ccccc1OCCCCCN1CCOCC1	D3 antag -54 (no result: D1 PAM, D1 antag, D1 ag)
Cc1ccc(NC(=O)C(=O)NCC2(c3ccccc3)CCCC2)cc1Cl	none (no result: D3 antag)
Cc1nn(CCc2nn[nH]n2)c2nc(-c3ccc(Br)cc3)cc(C(F)(F)F)c12	D1 antag -36.1
CC(C)Oc1ccccc1OCCCOc1cccc2cccnc12	D1 antag -48.4
N#Cc1c(NC(=O)c2cc3nc(-c4ccc(Br)cc4)cc(C(F)(F)F)n3n2)sc2c1CCCC2	none (no result: D3 antag)
C=C1CCC[C@]2(C)C[C@H]3OC(=O)C(CN(Cc4ccc(OC)c(OC)c4)CC(C)O)[C@H]3CC12 (stereo partly drawn)	none
COc1ccccc1NS(=O)(=O)c1ccc(N/N=C(\C)C(C)C)c([N+](=O)[O-])c1	D1 antag -31.2
S=C(NCCc1c[nH]c2ccccc12)NC1CCCCC1	none
COc1cc(C(=O)NCCOc2ccc(F)cc2)c(Br)c(OC)c1OC	D1 antag -54.6
COc1ccc(Nc2nc(-c3cccs3)cs2)c(OC)c1	D3 antag -51
Cc1oc(-c2ccccc2Cl)nc1CSc1nc2c(c(=O)[nH]1)CCC2	DRD3 agonist 57
CC(=O)c1ccc(OCc2cc(C(=O)N3CCC[C@H]3CO)no2)cc1	none
COc1ccc(OC)c(-c2c3cc(O)c(=O)cc-3oc3cc(O)c(O)cc23)c1	D1 ag 44
O=C(Nc1c(-c2ccccc2)[nH][nH]c1=O)c1cccc(C(F)(F)F)c1	none (no result: D1 PAM, D1 antag, D1 ag, ERG Ets-DNA blk)
Cc1ccc(Cl)cc1N1CCN(S(=O)(=O)c2ccc3[nH]c(=O)ccc3c2)CC1	D1 antag -89.2
O=C(O)CC(CNS(=O)(=O)c1ccccc1)c1ccccc1 (stereo not drawn)	D1 antag -33
Cc1ccccc1CNC(=O)c1cc2cccc3c2n1CC(C)S3 (stereo not drawn)	none (no result: D3 antag)
CC(C)(C)C(=O)Nc1ccc2nc(SCCOc3ccccc3Cl)sc2c1	D1 ag 30.1 (no result: D3 antag)

Screening results deposited in PubChem by National Center for Advancing Translational Sciences (NCATS).
